Binding signal data for two sequences are collected here from PMC7862700, “An all-to-all approach to the identification of sequence-specific readers for epigenetic DNA modifications on cytosine”.

Common to all, as to assay: DAPPL (digital affinity profiling via proximity ligation, sequencing); 10 mM Tris-HCl pH 7.5, 50 mM NaCl, 1 mM DTT, 4% glycerol, room temperature, 30 min; GST-TFs on glutathione beads, 16-mer random dsDNA library, 0.1% formaldehyde crosslink after washing; high values mean tight binding
Holding throughout (conditions): protein: recombinant; tags: N-terminal GST; dsDNA, one strand shown

For one test, the target named is T1, FLI1 (Homo sapiens, UniProt Q01543 1-452).
T1 sequence: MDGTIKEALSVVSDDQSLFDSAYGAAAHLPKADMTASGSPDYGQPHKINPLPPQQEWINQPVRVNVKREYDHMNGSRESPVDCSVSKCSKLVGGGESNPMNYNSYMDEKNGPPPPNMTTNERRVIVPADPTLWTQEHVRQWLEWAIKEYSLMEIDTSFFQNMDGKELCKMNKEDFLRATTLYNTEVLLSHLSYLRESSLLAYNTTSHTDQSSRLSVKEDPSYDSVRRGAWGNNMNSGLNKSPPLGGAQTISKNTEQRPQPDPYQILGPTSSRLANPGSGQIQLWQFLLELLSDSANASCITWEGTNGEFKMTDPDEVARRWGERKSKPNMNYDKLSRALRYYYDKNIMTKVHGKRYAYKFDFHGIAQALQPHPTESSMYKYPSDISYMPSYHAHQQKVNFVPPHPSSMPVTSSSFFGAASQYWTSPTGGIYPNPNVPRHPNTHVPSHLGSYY
The method, boiled down: (§1)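 Sequencing on an Illumina NextSeq500 followed washing, crosslinking with 0.1% formaldehyde, proximity ligation (BsaI/T4 ligase, 1 h, 37 °C) and PCR amplification of pools that had been incubated for 30 min at room temperature with 200 nmole of a random double-stranded 16-mer DNA library in Tris/NaCl/DTT/glycerol buffer. Each pool held DNA-barcoded human transcription factors, expressed in yeast as GST fusions and captured on glutathione beads, plus a tag-only sample. Binding signal is a hexamer's read frequency for a factor divided by its frequency in the tag-only sample.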

Another test deals with T2, ELK1 (Homo sapiens, UniProt P19419 1-428).
T2 sequence: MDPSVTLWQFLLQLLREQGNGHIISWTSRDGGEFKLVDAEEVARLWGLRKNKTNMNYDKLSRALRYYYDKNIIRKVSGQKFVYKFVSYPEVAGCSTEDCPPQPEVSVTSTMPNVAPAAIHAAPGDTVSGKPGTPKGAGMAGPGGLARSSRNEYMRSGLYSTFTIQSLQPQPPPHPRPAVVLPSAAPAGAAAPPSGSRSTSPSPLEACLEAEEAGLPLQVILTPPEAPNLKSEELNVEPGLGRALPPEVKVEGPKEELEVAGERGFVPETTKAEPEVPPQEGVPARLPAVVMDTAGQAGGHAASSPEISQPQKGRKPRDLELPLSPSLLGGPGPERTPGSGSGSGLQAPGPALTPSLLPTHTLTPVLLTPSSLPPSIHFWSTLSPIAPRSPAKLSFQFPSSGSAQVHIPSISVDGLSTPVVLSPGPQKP
The essentials:
as §1

A further test addresses T3, GABPA (Homo sapiens, UniProt Q06546 1-454).
T3 sequence: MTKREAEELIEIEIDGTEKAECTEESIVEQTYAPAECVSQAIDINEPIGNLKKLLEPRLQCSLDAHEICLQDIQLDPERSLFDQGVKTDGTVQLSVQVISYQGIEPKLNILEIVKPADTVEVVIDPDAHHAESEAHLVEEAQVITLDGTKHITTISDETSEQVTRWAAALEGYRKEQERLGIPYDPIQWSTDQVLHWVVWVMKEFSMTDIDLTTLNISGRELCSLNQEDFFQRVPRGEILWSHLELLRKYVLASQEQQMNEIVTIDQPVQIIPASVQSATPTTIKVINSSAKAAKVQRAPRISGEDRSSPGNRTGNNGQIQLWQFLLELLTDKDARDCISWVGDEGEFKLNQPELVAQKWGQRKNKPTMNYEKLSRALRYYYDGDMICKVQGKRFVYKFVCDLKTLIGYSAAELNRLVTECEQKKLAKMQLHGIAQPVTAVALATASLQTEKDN
The essentials:
as §1

Another test has as its target T4, ERG (Homo sapiens, UniProt P11308 1-479).
T4 sequence: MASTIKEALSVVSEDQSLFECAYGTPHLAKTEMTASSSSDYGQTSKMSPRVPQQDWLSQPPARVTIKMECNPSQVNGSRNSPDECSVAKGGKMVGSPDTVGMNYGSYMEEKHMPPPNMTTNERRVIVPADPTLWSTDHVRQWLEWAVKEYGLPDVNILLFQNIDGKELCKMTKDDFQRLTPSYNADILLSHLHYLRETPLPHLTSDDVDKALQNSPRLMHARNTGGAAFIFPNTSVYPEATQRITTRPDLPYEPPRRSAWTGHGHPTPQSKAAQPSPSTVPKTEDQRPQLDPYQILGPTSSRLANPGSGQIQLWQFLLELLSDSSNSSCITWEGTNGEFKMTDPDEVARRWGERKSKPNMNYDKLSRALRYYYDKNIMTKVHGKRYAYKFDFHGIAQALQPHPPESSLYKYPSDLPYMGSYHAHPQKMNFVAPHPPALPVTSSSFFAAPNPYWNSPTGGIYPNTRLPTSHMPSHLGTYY
The method, boiled down: as §1

The next test concerns the target ELF1 (Homo sapiens, UniProt P32519 1-619). The method, boiled down: as §1
The target in the next test is T5, EHF (Homo sapiens, UniProt Q9NZC4 1-300).
T5 sequence: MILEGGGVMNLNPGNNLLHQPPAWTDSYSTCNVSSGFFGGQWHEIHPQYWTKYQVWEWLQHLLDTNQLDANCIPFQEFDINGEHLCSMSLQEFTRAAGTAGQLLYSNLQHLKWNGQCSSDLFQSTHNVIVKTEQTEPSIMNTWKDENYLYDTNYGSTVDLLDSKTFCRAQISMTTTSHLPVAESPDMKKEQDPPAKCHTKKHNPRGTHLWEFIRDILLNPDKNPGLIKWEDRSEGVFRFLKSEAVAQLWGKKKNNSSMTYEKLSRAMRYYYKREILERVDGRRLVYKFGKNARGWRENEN
The method, boiled down: as §1

Another test addresses SPI1 (Homo sapiens, UniProt P17947 1-270). The essentials:
as §1

Another test has as its target SPIB (Homo sapiens, UniProt Q01892 1-262). The method, boiled down: as §1
For a further test, the target named is T6, ELK3 (Homo sapiens, UniProt P41970 1-407).
T6 sequence: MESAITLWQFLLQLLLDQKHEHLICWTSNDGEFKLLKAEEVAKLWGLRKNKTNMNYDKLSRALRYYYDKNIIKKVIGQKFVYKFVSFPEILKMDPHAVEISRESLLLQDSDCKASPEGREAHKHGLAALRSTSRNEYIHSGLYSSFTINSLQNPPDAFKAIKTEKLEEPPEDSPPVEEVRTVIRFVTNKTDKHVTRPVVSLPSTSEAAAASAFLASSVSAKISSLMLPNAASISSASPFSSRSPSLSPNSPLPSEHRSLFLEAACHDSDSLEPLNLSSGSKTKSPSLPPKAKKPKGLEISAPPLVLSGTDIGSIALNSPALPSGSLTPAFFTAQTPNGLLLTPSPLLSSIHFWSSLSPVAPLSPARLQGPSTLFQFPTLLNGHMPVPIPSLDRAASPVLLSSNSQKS
The method, boiled down: as §1

For the next test, the target named is T7, FEV (Homo sapiens, UniProt Q99581 1-238).
T7 sequence: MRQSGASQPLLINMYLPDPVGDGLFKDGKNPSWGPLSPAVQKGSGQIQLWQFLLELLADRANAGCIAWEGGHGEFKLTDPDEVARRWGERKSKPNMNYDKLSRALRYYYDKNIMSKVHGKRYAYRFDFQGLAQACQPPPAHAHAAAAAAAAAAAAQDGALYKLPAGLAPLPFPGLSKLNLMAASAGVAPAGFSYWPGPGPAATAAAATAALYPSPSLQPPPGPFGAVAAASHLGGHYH
The essentials: as §1

Another test concerns the target ETV5 (Homo sapiens, UniProt P41161 1-510). The method, boiled down:
as §1

In a further test the target is T8, SPIC (Homo sapiens, UniProt Q8N5J4 1-248).
T8 sequence: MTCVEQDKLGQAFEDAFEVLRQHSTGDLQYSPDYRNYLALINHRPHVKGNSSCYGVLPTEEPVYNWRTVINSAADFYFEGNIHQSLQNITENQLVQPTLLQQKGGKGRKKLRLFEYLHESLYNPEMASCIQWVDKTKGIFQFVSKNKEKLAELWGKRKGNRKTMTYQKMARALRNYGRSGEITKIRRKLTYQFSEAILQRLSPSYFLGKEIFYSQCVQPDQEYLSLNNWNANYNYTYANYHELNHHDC
The essentials:
as §1

A further test deals with ELF4 (Homo sapiens, UniProt Q99607 1-663). The method, boiled down:
as §1

The target of the next test is T9, ELK4 (Homo sapiens, UniProt P28324-2 1-405).
T9 sequence: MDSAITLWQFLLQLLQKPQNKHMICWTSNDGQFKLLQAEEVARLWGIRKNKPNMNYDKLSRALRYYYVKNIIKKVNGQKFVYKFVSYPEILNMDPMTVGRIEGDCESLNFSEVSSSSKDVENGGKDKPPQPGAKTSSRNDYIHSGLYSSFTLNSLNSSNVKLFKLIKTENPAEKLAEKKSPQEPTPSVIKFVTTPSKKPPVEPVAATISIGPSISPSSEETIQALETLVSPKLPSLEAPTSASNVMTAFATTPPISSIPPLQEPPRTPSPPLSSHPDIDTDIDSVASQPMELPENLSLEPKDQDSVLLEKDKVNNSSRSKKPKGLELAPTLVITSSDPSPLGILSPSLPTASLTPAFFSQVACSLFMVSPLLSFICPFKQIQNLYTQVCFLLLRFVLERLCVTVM
The essentials:
as §1

The target of the next test is T10, ETV2 (Homo sapiens, UniProt O00321 1-342).
T10 sequence: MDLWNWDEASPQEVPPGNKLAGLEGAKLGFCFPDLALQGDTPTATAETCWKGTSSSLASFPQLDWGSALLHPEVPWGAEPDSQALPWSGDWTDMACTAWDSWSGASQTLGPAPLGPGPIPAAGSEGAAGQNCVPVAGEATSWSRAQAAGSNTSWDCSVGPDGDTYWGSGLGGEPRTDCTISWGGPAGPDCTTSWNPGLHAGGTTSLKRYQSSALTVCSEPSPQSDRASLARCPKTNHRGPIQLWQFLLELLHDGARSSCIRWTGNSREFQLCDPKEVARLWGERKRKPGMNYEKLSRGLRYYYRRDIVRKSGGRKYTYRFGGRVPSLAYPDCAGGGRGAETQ
The method, boiled down: as §1

Another test deals with T11, ELF3 (Homo sapiens, UniProt P78545 1-371).
T11 sequence: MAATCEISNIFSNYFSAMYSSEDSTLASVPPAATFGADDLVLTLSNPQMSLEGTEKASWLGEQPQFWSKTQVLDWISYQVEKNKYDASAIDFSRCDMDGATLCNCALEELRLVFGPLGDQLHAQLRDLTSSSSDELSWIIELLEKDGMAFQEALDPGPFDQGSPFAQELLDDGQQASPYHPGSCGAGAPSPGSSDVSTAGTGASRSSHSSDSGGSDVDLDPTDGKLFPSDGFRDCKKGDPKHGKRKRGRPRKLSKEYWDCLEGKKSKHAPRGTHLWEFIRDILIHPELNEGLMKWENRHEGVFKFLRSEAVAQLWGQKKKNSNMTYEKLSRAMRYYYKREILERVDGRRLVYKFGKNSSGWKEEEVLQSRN
The method, boiled down: as §1

The target in the next test is ETV1 (Homo sapiens, UniProt P50549 1-477). The method, boiled down:
as §1

SPIB, sequence (Q01892 whole entry): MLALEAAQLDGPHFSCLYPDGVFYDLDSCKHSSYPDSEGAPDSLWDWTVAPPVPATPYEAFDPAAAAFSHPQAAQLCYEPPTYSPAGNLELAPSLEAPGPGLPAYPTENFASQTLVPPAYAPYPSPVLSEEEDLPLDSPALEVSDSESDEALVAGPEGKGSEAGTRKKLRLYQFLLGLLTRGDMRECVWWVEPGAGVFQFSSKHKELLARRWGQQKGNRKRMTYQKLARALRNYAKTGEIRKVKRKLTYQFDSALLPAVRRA
ETV1, sequence (P50549 whole entry): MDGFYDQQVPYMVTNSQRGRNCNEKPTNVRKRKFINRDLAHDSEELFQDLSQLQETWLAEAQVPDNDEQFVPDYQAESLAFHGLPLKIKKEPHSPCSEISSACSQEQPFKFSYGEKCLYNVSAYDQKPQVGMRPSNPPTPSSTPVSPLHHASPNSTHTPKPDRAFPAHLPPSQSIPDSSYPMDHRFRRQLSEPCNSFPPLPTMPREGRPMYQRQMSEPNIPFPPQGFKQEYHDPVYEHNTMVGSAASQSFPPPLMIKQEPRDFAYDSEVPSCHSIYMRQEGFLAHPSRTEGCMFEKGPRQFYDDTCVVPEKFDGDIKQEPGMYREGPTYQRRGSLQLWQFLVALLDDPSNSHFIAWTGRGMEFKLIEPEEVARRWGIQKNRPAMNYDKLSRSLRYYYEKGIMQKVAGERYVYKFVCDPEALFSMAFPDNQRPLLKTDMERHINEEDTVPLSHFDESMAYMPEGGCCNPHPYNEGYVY
ELF1, sequence (P32519 whole entry): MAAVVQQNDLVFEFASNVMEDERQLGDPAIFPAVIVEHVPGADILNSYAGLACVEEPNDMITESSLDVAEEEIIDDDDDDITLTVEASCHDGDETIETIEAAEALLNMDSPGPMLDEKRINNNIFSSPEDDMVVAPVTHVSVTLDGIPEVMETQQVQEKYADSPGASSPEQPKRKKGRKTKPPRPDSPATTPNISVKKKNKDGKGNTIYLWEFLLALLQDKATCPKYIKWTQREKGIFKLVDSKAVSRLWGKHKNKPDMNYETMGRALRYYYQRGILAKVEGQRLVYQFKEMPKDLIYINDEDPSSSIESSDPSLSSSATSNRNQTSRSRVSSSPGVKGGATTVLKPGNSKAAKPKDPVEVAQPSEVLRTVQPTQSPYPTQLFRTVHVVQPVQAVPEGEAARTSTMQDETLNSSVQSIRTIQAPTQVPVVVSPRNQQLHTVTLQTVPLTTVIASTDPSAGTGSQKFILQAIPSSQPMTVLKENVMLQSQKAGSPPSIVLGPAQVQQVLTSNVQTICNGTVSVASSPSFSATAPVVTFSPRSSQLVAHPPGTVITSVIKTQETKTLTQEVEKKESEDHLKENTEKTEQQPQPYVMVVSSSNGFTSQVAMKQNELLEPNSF
ELF4, sequence (Q99607 whole entry): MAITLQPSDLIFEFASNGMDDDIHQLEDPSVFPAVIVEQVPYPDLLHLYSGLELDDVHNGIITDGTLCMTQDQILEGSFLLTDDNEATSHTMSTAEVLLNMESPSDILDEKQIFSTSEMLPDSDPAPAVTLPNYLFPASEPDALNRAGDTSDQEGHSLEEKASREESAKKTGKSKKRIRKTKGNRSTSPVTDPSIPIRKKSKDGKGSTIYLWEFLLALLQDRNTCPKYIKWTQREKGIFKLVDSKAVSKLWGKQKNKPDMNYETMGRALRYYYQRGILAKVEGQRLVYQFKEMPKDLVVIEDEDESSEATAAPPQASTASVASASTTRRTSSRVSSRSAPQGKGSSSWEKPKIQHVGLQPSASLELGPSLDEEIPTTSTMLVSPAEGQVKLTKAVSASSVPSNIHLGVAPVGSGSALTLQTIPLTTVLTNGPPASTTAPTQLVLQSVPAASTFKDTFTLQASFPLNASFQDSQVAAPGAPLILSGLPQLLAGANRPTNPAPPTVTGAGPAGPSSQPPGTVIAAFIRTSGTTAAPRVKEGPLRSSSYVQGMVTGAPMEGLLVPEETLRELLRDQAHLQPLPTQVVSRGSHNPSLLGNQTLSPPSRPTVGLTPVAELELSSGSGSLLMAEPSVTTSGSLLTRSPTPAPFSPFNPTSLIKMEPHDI
ETV5, sequence (P41161 whole entry): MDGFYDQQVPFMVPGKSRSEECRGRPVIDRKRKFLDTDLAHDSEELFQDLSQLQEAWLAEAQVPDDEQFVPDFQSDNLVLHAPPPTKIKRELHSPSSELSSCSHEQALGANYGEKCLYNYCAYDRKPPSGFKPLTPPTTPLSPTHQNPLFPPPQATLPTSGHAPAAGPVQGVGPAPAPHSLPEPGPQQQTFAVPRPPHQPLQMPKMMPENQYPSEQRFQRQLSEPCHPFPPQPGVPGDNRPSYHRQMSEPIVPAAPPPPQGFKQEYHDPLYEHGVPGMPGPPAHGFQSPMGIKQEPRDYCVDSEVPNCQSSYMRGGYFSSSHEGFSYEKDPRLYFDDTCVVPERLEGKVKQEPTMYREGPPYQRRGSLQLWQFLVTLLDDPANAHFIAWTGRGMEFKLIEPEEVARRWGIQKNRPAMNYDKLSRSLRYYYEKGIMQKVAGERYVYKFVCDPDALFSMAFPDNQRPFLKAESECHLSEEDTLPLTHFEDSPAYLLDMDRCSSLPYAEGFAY

ACCGGA: the binding signal was 2.87 fold enrichment (6-mer frequency, TF over GST control) with FLI1; 3.55 fold enrichment (6-mer frequency, TF over GST control) with ELK1; 2.66 fold enrichment (6-mer frequency, TF over GST control) with GABPA; 3.94 fold enrichment (6-mer frequency, TF over GST control) in the test with ERG; 2.87 fold enrichment (6-mer frequency, TF over GST control) with ELF1; 3.2 fold enrichment (6-mer frequency, TF over GST control) in the test with EHF. Also, the binding signal in the test with SPI1 is 3.17 fold enrichment (6-mer frequency, TF over GST control); with SPIB, 3.16 fold enrichment (6-mer frequency, TF over GST control); with ELK3, 3.55 fold enrichment (6-mer frequency, TF over GST control); in the test with FEV, 6.19 fold enrichment (6-mer frequency, TF over GST control); with ETV5, 3.33 fold enrichment (6-mer frequency, TF over GST control); in the test with SPIC, 2.63 fold enrichment (6-mer frequency, TF over GST control). Further, the binding signal is 2.78 fold enrichment (6-mer frequency, TF over GST control) in the test with ELF4; 2.4 fold enrichment (6-mer frequency, TF over GST control) with ELK4; 3.02 fold enrichment (6-mer frequency, TF over GST control) with ETV2; 3.15 fold enrichment (6-mer frequency, TF over GST control) with ELF3; 3.45 fold enrichment (6-mer frequency, TF over GST control) in the test with ETV1.
With CACCAT, the binding signal with FLI1 is 1.2 fold enrichment (6-mer frequency, TF over GST control); in the test with ELK1, 1.16 fold enrichment (6-mer frequency, TF over GST control); with GABPA, 1.06 fold enrichment (6-mer frequency, TF over GST control); in the test with ERG it was 1.08 fold enrichment (6-mer frequency, TF over GST control); with ELF1, 1.14 fold enrichment (6-mer frequency, TF over GST control); in the test with EHF, 1.12 fold enrichment (6-mer frequency, TF over GST control). Besides, the binding signal with SPI1 was 1.03 fold enrichment (6-mer frequency, TF over GST control); with SPIB, 1 fold enrichment (6-mer frequency, TF over GST control); in the test with ELK3, 1.22 fold enrichment (6-mer frequency, TF over GST control); with FEV, 1.05 fold enrichment (6-mer frequency, TF over GST control); with ETV5, 1.11 fold enrichment (6-mer frequency, TF over GST control); in the test with SPIC it was 1.06 fold enrichment (6-mer frequency, TF over GST control). Further, the binding signal with ELF4 is 1.12 fold enrichment (6-mer frequency, TF over GST control); in the test with ELK4, 1.21 fold enrichment (6-mer frequency, TF over GST control); with ETV2, 1.17 fold enrichment (6-mer frequency, TF over GST control); with ELF3 it was 1.1 fold enrichment (6-mer frequency, TF over GST control); with ETV1, 1.08 fold enrichment (6-mer frequency, TF over GST control).
